According to PubChem BioAssay AID1259313 (Sanford-Burnham Center for Chemical Genomics, 2017):
In all, about 340,000 compounds went through this assay and about 8,500 (2.5%) were called active.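 How the source made its calls: active means melting temperature shift of at least 10% of the positive control shift, at one fixed dose; inactive means the rest.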 The entries come from a sample that favours actives as a whole.

system: Glutamate receptor ionotropic, NMDA 3A (GRIN3A) ligand-binding domain; assay: binders of NR3A ligand-binding domain, primary screen, biophysical, differential scanning fluorimetry, uHTS (AID 1259313); details: NR3A LBD differential scanning fluorimetry, at 25 µM, stronger effect = higher value, 0% = protein alone, 100% = glycine-bound protein

Row | SMILES | Tm shift relative to glycine control
1 | O=C(NN1C(=O)C2C3C=CC(O3)C2C1=O)c1ccncc1 (stereo unspecified) | 2.17% (inactive)
2 | C/C(=N/NC(=O)CCc1ccccc1)c1ccco1 | 13.4% (active)
3 | Cc1[nH]c2ccccc2c1C(=O)COC(=O)c1c(-c2ccccc2)noc1C | 18.8% (active)
4 | Cc1ccc(-n2nc3c(=O)n(C(C)C(=O)NCc4ccc5c(c4)OCO5)nc(C)c3c2C)cc1 (stereo unspecified) | 0% (inactive)
5 | CCOc1cc(NS(=O)(=O)c2ccc(OC)cc2)c(OCC)cc1NC(C)=O | 1.23% (inactive)
6 | Cc1ccc(Br)c(NS(=O)(=O)c2cccc(C(=O)N3CCNC(=O)C3)c2)c1 | -2.24% (inactive)
7 | O=C(COc1ccc(S(=O)(=O)Nc2cccc(C(F)(F)F)c2)cc1)N1CCOCC1 | -0.84% (inactive)
8 | Nc1nonc1-n1nnc(C(=O)N/N=C\c2ccncc2)c1CN1CCCCC1 | 0.45% (inactive)
9 | CCCCC/C=C/C1=CC(=O)C[C@H](c2ccc(Cl)cc2)C1 | -2.27% (inactive)
10 | COC(=O)[C@H](Cc1ccccc1)NC(=O)Nc1ccc(S(N)(=O)=O)cc1 | -3.46% (inactive)
11 | O=C(CCC(=O)N1CCN(S(=O)(=O)c2ccc(Cl)cc2)CC1)NCc1cccc(C(F)(F)F)c1 | -1.09% (inactive)
12 | COc1ccc(C(=O)NC(Cc2ccc(OC(=O)c3ccc(OC)cc3)cc2)C(=O)O)cc1 (stereo unspecified) | 1.26% (inactive)
13 | COc1ccc(NC(=O)c2oc3ccc(S(=O)(=O)N4CCOCC4)cc3c2C)cc1 | 14.9% (active)
14 | CCC(C(=O)OCC(=O)Nc1ccccc1-c1ccccc1)c1ccccc1 (stereo unspecified) | -2.7% (inactive)
15 | CCCNC(=O)CSc1nc(Cc2ccccc2)nc2ccccc12 | -0.71% (inactive)
16 | N#CCCN(CCC#N)c1nnc(-c2ccccc2)s1 | 2.17% (inactive)
17 | O=C(CNC(=O)c1ccco1)NNC(=O)c1ccc(Br)cc1 | 0.51% (inactive)
18 | COC(=O)c1c(NC(C)=O)sc(C(=O)Nc2ccccc2OC)c1C | -3.42% (inactive)
19 | Cn1cccc1C(=O)NC(=O)COC(=O)Cc1coc2ccc3ccccc3c12 | 711% (active)
20 | COC(=O)C1=C(C)NC2=C(C(=O)c3ccccc32)C1c1ccc(-c2ccc(C(=O)O)cc2)o1 (stereo unspecified) | 30% (active)
21 | CCCCN(CC)C(=O)C1CCCN(S(=O)(=O)c2cccc3nsnc23)C1 (stereo unspecified) | -4.45% (inactive)
22 | COc1ccc(CCNC(=O)C(=O)NCC2CCNCC2)cc1OC | -0.1% (inactive)
23 | c1ccc2cc3c(NCCN4CCOCC4)ccnc3cc2c1 | -8.16% (inactive)
24 | COC(=O)[C@]1(Cc2ccccc2)N[C@H](CN(C)S(=O)(=O)c2ccc(OC(F)(F)F)cc2)[C@@H]2C(=O)N(Cc3ccccc3)C(=O)[C@@H]21 | 18.1% (active)

Row | SMILES | Tm shift relative to glycine control
25 | CSc1ncccc1C(=O)Nc1ccc2c(c1)OCO2 | -2.2% (inactive)
26 | O=C(O)CC/C(=N\NC(=O)c1ccc(F)cc1)c1ccc(Br)cc1 | -1.55% (inactive)
27 | CC(C)CCN1CCN=C1N(C)C | -0.97% (inactive)
28 | Cc1ccc(CC(=O)Nc2ccc(OC(F)F)c(Cl)c2)cc1C | 3.08% (inactive)
29 | CCC(=O)N1CCN=C1SCc1ccc(F)cc1 | 1.29% (inactive)
30 | COc1cc(C(=O)Nn2c(O)c(C3=c4ccccc4=NC3=O)sc2=S)ccc1O | 11.1% (active)
31 | Cc1cccc(CSc2ccc(-c3cccs3)nn2)c1 | -7.55% (inactive)
32 | CC(NC(=O)c1ccccc1SCC(=O)N1CCCC1)c1ccccc1 (stereo unspecified) | 1.13% (inactive)
33 | CN(NC(=O)c1ccccc1)c1nc2ccccc2nc1C(F)(F)F | 11.4% (active)
34 | COc1ccc([N+](=O)[O-])cc1N(CC(O)CN(CC(C)C)CC(C)C)S(=O)(=O)c1ccc(C)cc1 (stereo unspecified) | -2.17% (inactive)
35 | COc1ccc(CCNC(=O)c2ccc(NC(=O)CC3SC(N4CCCCC4)=NC3=O)cc2)cc1OC (stereo unspecified) | 0.17% (inactive)
36 | COc1ccc(/C(C)=N\NC(=O)c2ccc(-c3ccccc3)cc2)c(F)c1 | 19.6% (active)
37 | Cc1ccc(O)c(/C=N/NC(=O)COc2ccc3c(C)cc(=O)oc3c2)c1 | 16.8% (active)
38 | Cc1cc(C)n2nc(C(=O)OC(C)C(=O)c3cc(C)c(C)cc3C)nc2n1 (stereo unspecified) | 1.24% (inactive)
39 | CC(=O)C1=C(C)NC(C)=C(C(C)=O)C1c1cn(-c2ccccc2)nc1-c1cccs1 | -4.58% (inactive)
40 | NS(=O)(=O)c1ccc(NC(=S)Nc2ccc(Br)c(Cl)c2)cc1 | 26.7% (active)
41 | CCCCOC(=O)Nc1sc2nc(C)cc(C)c2c1-n1cccc1 | 11% (active)
42 | CNc1nc(=O)n(C2CCCO2)cc1C (stereo unspecified) | -4.19% (inactive)
43 | Cc1sc(NC(=O)c2ccc3ncsc3c2)c(C(N)=O)c1C | 28.4% (active)
44 | CC(C(=O)Nc1ccc(S(=O)(=O)N2CCCC2)cc1)N(C)Cc1ccc(F)cc1 (stereo unspecified) | -1.56% (inactive)
45 | CCOc1ccc(N=C2SC(C(=O)O)CC(=O)N2C)cc1 (stereo unspecified) | 1.77% (inactive)
46 | O=C(Nc1cccnc1Cl)c1cc(-c2cccc(Cl)c2)on1 | -2.35% (inactive)
47 | NS(=O)(=O)c1ccc(CCNc2nc(C(F)(F)F)nc3ccccc23)cc1 | -7.08% (inactive)
48 | COC(=O)c1cc(Oc2ccc(S(=O)(=O)N3CCOCC3)cc2[N+](=O)[O-])cc(C(=O)OC)c1 | 0.08% (inactive)

Row | SMILES | Tm shift relative to glycine control
49 | COc1ccc(N2CCN(C(=O)[C@@H](NC(=O)c3cc(OC)cc(OC)c3)C(C)C)CC2)cc1 | -0.58% (inactive)
50 | O=C(/C=C/c1ccc(Cl)cc1)Nc1ccc(Br)cn1 | 0.46% (inactive)
51 | CCOC(=O)/C(C#N)=C\c1c(C)cc(C)c(COC(C)=O)c1C | -1.41% (inactive)
52 | COCCNC(=O)Cn1cc(C(=O)c2cccs2)c2ccccc21 | 4.81% (inactive)
53 | CCN(C(=O)COC(=O)c1ccc(COc2ccc3c(C)cc(=O)oc3c2)cc1)C1CCS(=O)(=O)C1 (stereo unspecified) | 2.72% (inactive)
54 | COc1cc(NC(=O)c2cncc(-c3ccc(C#N)cc3)c2)cc(C(=O)Nc2cccc(C(F)(F)F)c2)c1 | -1.27% (inactive)
55 | COc1ccc(/C=N/NC(=O)Nc2ccc3nsnc3c2)c(OC)c1 | -2.88% (inactive)
56 | O=C(NCCNc1ccc([N+](=O)[O-])cc1)c1cccc2c(Br)cccc12 | 23.8% (active)
57 | O=C(O)c1cc(S(=O)(=O)N2CCCCCC2)c(Cl)cc1Cl | 0.9% (inactive)
58 | Cc1nn(C)c(C)c1S(=O)(=O)N1CCc2ccccc21 | -0.32% (inactive)
59 | CCn1c(=S)[nH]c2cc(S(=O)(=O)N3CCOCC3)ccc21 | 2.56% (inactive)
60 | CC(/C=N/NC(=O)c1cc(-c2ccc3ccccc3c2)n[nH]1)=C\c1ccco1 | 16.4% (active)
61 | O=C(COc1ccc([N+](=O)[O-])cc1Cl)Nn1cnnc1 | 1.68% (inactive)
62 | CCOCCCNC(=O)C(NC(=O)CNC(=O)c1ccccc1)c1ccc(C)cc1 (stereo unspecified) | -0.17% (inactive)
63 | CCOc1ccccc1NC(=S)C(=C([O-])c1ccc2c(c1)OCCO2)[n+]1ccc(CC)cc1 | -1.27% (inactive)
64 | CCCOc1ccc(Cl)cc1Nc1nc(NCCO)nc(N2CCCC2)n1 | 1.78% (inactive)
65 | Cc1cccc(NC(=S)N2CCC(O)CC2)c1C | 1.31% (inactive)
66 | O=C(Nc1ccccc1-c1ccccc1)c1ccccc1[N+](=O)[O-] | -0.71% (inactive)
67 | Nc1nonc1-n1nnc(C(=O)N/N=C/c2cc(Br)ccc2O)c1CSC1=NCCS1 | 11.5% (active)
68 | Cc1cc(/C=N/n2cnnc2)c(C)n1-c1ccc2ncccc2c1 | -0.4% (inactive)
69 | CCc1ccc(NC(=O)C(=O)NNC(=O)c2cccs2)cc1 | -14.4% (inactive)
70 | COC(=O)c1cc(NS(=O)(=O)c2ccc3c(c2)c(=O)n(C)c(=O)n3C)cc(C(=O)OC)c1 | -17.2% (inactive)
71 | COc1ccc(NC(=O)CN2C(=O)CSc3ccc(S(=O)(=O)N4CCC(C)CC4)cc32)cc1 | -2.6% (inactive)
72 | CCCn1c(=N)n(CC(=O)c2ccc(Cl)c(Cl)c2)c2ccccc21 | -6.05% (inactive)

Row | SMILES | Tm shift relative to glycine control
73 | CCOc1cnc(C(=O)NNC(=O)c2ccccc2Br)o1 | -1.85% (inactive)
74 | O=C(COc1ccc(/C=N/NC(=O)c2ccc(O)cc2)cc1)Nc1ccc([N+](=O)[O-])cc1 | 7.26% (inactive)
75 | CCCOc1ccc(/C=N/NC(=O)C2CC2)c(OCCC)c1 | 0.85% (inactive)
76 | CCC(=O)c1ccc(OCC(=O)Nc2ccc3nc(C)sc3c2)cc1 | 0.32% (inactive)
77 | CCOc1cc(/C=C/C(=O)OCC(=O)NCCN2C(=O)CSC2=O)ccc1OCC(C)C | 0.08% (inactive)
78 | O=C(CN1CCc2ccccc21)NC(c1ccccc1)c1ccccc1 | -10.2% (inactive)
79 | CCN1C(=O)C(C(=O)NC(C)c2ccccc2)C2CC1(C)Oc1ccccc12 (stereo unspecified) | -1.26% (inactive)
80 | O=C(CN1CCN(S(=O)(=O)c2ccc(Br)cc2)CC1)Nc1ccccc1C(=O)c1ccccc1 | -0.96% (inactive)
81 | CCOc1ccc(NC(=O)c2cc(C)nc3ccccc23)cc1 | -0.84% (inactive)
82 | COc1ccc(-c2ccc(Nc3ccc(S(=O)(=O)N4CCCC4)cc3)nn2)cc1OC | 18.4% (active)
83 | CC1=C(C(=O)Nc2ccccc2)C(c2cccs2)C(C#N)=C(SCC#N)N1 (stereo unspecified) | -11.3% (inactive)
84 | COc1ccccc1CNC(=O)c1cc(=O)c2ccccc2o1 | -2.39% (inactive)
85 | O=C(CCNC(=O)c1ccccc1)NN=Cc1ccc(Br)o1 | -3.41% (inactive)
86 | Cc1ccccc1NC(=O)c1ccc(COc2ccc3c(C)cc(=O)oc3c2)cc1 | 12% (active)
87 | COc1cc2[nH]c(=S)n(Cc3ccc(F)cc3)c(=O)c2cc1OC | 16.4% (active)
88 | O=C(O)c1cccnc1Sc1ncnc2sc3c(c12)CCC3 | -2.96% (inactive)
89 | COC(=O)CN(C(=S)Nc1ccc(Cl)cc1)C1CC(=O)N(c2ccc(OC)cc2)C1=O (stereo unspecified) | 1.51% (inactive)
90 | CCOC(=O)CN1C(=O)C(=O)c2cc(C)ccc21 | 0.43% (inactive)
91 | Cc1cccc(OCCC(=O)OCc2csc(CC(=O)Nc3ccccc3C)n2)c1 | -1.22% (inactive)
92 | CCOc1cc(-c2noc(CCCC(=O)NC3CCCCC3)n2)ccc1OC | -2.03% (inactive)
93 | COc1ccc(CC(=O)NCc2nnc(SCC(=O)Nc3nccs3)n2C)cc1 | 0.45% (inactive)
94 | FC(F)(F)c1nnc2ccc(N3CCN(c4ccccc4)CC3)nn12 | -3.49% (inactive)
95 | COc1ccc(CN2CC(C(=O)NCCc3ccc(Cl)cc3)CC2=O)cc1 (stereo unspecified) | -2.13% (inactive)
96 | CCOC(=O)[C@H]1[C@H]2COc3ccc(OC)cc3[C@@H]2N2C(=O)c3ccc(F)cc3NC(=O)[C@@]12C | -0.63% (inactive)
